{
  "source": "PubChem BioAssay AID493209",
  "about": "(National Center for Advancing Translational Sciences (NCATS), 2011)",
  "note": "Activity calls are given as the source filed them.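 Rule for the calls: active = compounds that raised 12-lipoxygenase product formation in the cuvette follow-up test, with a fitted potency; inactive = the rest, inconclusive results apart.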",
  "data": [
    {"biological_target": "Polyunsaturated fatty acid lipoxygenase ALOX12 (Homo sapiens) (UniProt P18054)", "sequence (P18054 whole entry, looked up)": "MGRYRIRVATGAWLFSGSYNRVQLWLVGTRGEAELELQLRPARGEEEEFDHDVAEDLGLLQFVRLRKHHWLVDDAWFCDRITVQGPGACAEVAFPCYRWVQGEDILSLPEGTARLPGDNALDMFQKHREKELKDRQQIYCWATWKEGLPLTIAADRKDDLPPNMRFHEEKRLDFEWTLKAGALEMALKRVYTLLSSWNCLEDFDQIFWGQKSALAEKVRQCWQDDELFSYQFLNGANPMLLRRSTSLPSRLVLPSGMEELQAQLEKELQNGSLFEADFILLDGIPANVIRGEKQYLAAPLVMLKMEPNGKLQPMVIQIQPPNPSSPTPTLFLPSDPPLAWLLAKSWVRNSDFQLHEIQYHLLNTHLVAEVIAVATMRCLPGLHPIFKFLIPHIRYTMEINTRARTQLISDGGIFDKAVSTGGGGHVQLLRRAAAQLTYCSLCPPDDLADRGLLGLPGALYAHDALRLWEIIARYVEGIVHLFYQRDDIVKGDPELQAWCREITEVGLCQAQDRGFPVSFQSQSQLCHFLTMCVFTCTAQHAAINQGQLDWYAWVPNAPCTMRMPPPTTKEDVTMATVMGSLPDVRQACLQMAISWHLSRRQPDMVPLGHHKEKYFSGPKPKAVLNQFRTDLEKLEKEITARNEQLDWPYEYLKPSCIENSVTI", "experiment": "Activators of 12-hLO (12-human lipoxygenase): 12hLO Cuvette-Based Hit Validation Assay of Followup Compounds", "conditions": "purified 12-hLO, cuvette UV 234 nm product formation", "description": "The enzyme activity of 12-hLO was determined by a direct measurement of product formation by monitoring the absorbance at 234 nm in a 2 mL cuvette. IC50 values of inhibitors were obtained by measuring the enzymatic rate at a variety of concentrations (Carroll et al, Segraves et al). This assay was used to validate active or inconclusive putative activators identified in the primary screen (see related BioAssay AIDs). Assay Provider: Holman, T.R., University of California, Santa Cruz Screening Center PI: Austin, Christopher P. Screening Center: NIH Chemical Genomics Center\nFor control experiments, 2 mL of substrate buffer (10 uM arachidonic acid / 25 mM HEPES / 0.01% (v/v) Triton X-100, pH 8.0) was aliquoted in a cuvette with a magnetic stir bar. After equilibrium was ensured, an aliquot of inhibitor solvent was added (DMSO), and equilibrium was once again assured. The reaction was started by adding enzyme to the cuvette and the reaction was followed until completed. The inhibition experiments were performed as above, except the actual inhibitory compound was added instead of vehicle. To achieve an IC50, typically 5 concentrations of the inhibitor were studied. If the inhibitor concentration was constant, then five different reaction volumes were used. Step \\ Parameter \\ Value \\ Description 1; UV-Vis; 234 nm; Equilibration 2; Reagent; 2 mL; Substrate buffer 3; UV-Vis; 234 nm; Equilibration 4; Reagent; varies; Compound 5; UV-Vis; 234 nm; Equilibration 6; Reagent; 50-200 nM; Enzyme 12-hLO 7; UV-Vis; 234 nm; Enzymatic reaction Step \\ Notes 1; Blank cuvette to air. 2; 10 uM AA, 25 mM HEPES, 0.01% Triton X-100, pH 8. 3; No change in absorbance ensured. 4; Compound vehicle or compound in various concentrations depending on potency. 5; No change in absorbance ensured. 6; Enzyme concentration to achieve reaction rate between 0.02 and 0.04 AU/s. 7; Enzymatic reaction visualized until completion.", "values": [
      {"smiles": "CCc1ccc(S(=O)(=O)/N=C2/C=C(Sc3ncn[nH]3)C(=O)c3ccccc32)cc1", "outcome": "inactive"},
      {"smiles": "COc1ccc(-c2[nH]ncc2-c2ccc(Cl)cc2)c(O)c1", "outcome": "inactive"},
      {"smiles": "Cc1cc(C)c2cc(CN(Cc3nnnn3C3CCCCC3)CC3CCCO3)c(=O)[nH]c2c1", "note": "(stereo not given)", "outcome": "inactive"},
      {"smiles": "COc1ccc(Cc2nc(C(=O)Nc3ccc(OC)cc3)cs2)cc1", "outcome": "inactive"},
      {"smiles": "Cc1ccc(C(=O)Nc2nnc(-c3ccco3)o2)cc1C", "outcome": "inactive"},
      {"smiles": "O=C(Nc1nnc(-c2ccccn2)o1)c1ccc(Br)cc1", "outcome": "inactive"},
      {"smiles": "CN(C)c1nccc(N(Cc2ccccc2)Cc2ccccc2)c1C#N", "outcome": "inactive"},
      {"smiles": "Oc1ccc(-c2nc(-c3ccc(O)c(O)c3)cs2)cc1", "outcome": "inactive"},
      {"smiles": "O=C(Nc1nnc(C2=COCCO2)o1)c1ccc(Cl)cc1", "outcome": "inactive"},
      {"smiles": "COc1ccc(-c2n[nH]c(C)c2-c2ccc(Cl)cc2)c(O)c1", "outcome": "inactive"},
      {"smiles": "Oc1ccc(CN2CCCc3ccccc32)c2cccnc12", "Potency": "43.6 µM (active)"},
      {"smiles": "O=C(/C=C/c1ccc(O)c(O)c1)c1ccc(S(=O)(=O)N2CCCCCC2)cc1", "outcome": "inactive"},
      {"smiles": "CSc1ccc(S(=O)(=O)Nc2ccc(S(=O)(=O)Nc3ccc(C)cc3)cc2)cc1", "outcome": "inactive"},
      {"smiles": "CCOC(=O)Cc1cc(=O)n(-c2nc3ccccc3s2)[nH]1", "outcome": "inactive"},
      {"smiles": "CC1=NN(c2ccc(Cl)cc2)C(=O)C1C(c1ccccc1O)c1c(C)[nH]n(-c2ccc(Cl)cc2)c1=O", "note": "(stereo not given)", "outcome": "inactive"},
      {"smiles": "CCc1cc(-c2[nH]ncc2-c2ccc3c(c2)OCO3)c(O)cc1O", "outcome": "inactive"},
      {"smiles": "Oc1ccc(-c2csc(-c3ccccc3)n2)cc1O", "outcome": "inactive"},
      {"smiles": "Cc1cccnc1NCc1ccc(O)c2ncccc12", "Potency": "46.4 µM (active)"},
      {"smiles": "Cc1[nH]nc(-c2ccc(O)cc2O)c1-c1ccc(Cl)cc1", "outcome": "inactive"},
      {"smiles": "N#CC1=C(N)Oc2n[nH]c(-c3cccs3)c2C1C1CCCCC1", "note": "(stereo not given)", "outcome": "inactive"},
      {"smiles": "Cc1ccc(C(=O)Nc2nnc(-c3ccco3)o2)cc1", "outcome": "inactive"},
      {"smiles": "CCCOC(=O)c1ccc(Oc2cn[nH]c2-c2ccc(OC)cc2O)cc1", "outcome": "inactive"},
      {"smiles": "Oc1ccccc1-c1cc(-c2ccc3c(c2)OCCO3)n[nH]1", "outcome": "inactive"},
      {"smiles": "Cc1ccc(S(=O)(=O)Nc2nc(C)c(NC(=O)Nc3ccc(Cl)cc3Cl)s2)cc1", "outcome": "inactive"},
      {"smiles": "COc1cc(CNc2ccc(O)cc2)cc(Br)c1OCc1ccccc1F", "outcome": "inactive"},
      {"smiles": "CCOC(=O)CNC(c1ccccc1)c1cc(Br)ccc1NC(=O)CCN1CCOCC1", "note": "(stereo not given)", "Potency": "70 µM (active)"},
      {"smiles": "COc1ccc(-c2n[nH]c(C(F)(F)F)c2-c2cc3ccccc3o2)c(O)c1", "outcome": "inactive"},
      {"smiles": "Oc1ccc(Cl)cc1-c1cc(-c2ccco2)[nH]n1", "outcome": "inactive"},
      {"smiles": "O=S(=O)(Nc1ccc(O)c(Sc2nc3ccccc3s2)c1)c1ccc(Cl)cc1", "outcome": "inactive"},
      {"smiles": "COc1cccc(-c2cnc(NCc3cc(Cl)ccc3O)n2C)c1", "outcome": "inactive"},
      {"smiles": "COc1ccc2nc(NC(=O)c3cccc(OCc4c(C)noc4C)c3)sc2c1", "outcome": "inactive"},
      {"smiles": "COc1ccc(C(Nc2ccccn2)c2c(NC(=O)c3ccco3)sc(C)c2C)cc1", "note": "(stereo not given)", "outcome": "inactive"},
      {"smiles": "CCc1cc(-c2n[nH]c(C)c2Oc2ccc(C(C)C)cc2)c(O)cc1O", "outcome": "inactive"},
      {"smiles": "O=C(NC(=S)Nc1ccccc1N1CCCC1)c1ccc([N+](=O)[O-])cc1", "Potency": "66.7 µM (active)"},
      {"smiles": "COc1ccc(/C=C/c2nc(-c3ccccc3O)n[nH]2)cc1", "outcome": "inactive"},
      {"smiles": "COc1cc(CNc2ccc(N3CCCC3)cc2)ccc1OCc1ccccc1", "outcome": "inactive"},
      {"smiles": "CC(Oc1ccc(Cl)cc1Cl)C(=O)NC1=NN(c2ccccc2)C(=O)C1", "note": "(stereo not given)", "outcome": "inactive"},
      {"smiles": "Oc1ccccc1-c1cc(-c2ccccc2Cl)[nH]n1", "outcome": "inactive"},
      {"smiles": "COc1ccc(C(=O)Nc2cc(C(=O)c3ccccc3)c(C)oc2=O)cc1", "Potency": "61.6 µM (active)"},
      {"smiles": "CSCCC(NC(=O)c1ccc(Cl)cc1)C(=O)OCC(=O)Nc1ccc(C#N)cc1", "note": "(stereo not given)", "outcome": "inactive"}
    ]}
  ]
}
